FLuc modulator: inhibits or activates purified firefly luciferase, miR-21 counter-screen. P08659. purified FLuc, Km substrates, luminescence inhibition. Potency, µM (highest dose often 57.5 µM), for inactives: at the highest dose activity change, negative = inhibition, actives largely listed as inhibitors. 6.9% of 360,000 active. AID 588342;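 also: plate controls were vehicle for no effect and reference inhibitor for full effect; nearly all actives have a fitted effect of over 55% in size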
Target sequence (P08659 whole entry, looked up): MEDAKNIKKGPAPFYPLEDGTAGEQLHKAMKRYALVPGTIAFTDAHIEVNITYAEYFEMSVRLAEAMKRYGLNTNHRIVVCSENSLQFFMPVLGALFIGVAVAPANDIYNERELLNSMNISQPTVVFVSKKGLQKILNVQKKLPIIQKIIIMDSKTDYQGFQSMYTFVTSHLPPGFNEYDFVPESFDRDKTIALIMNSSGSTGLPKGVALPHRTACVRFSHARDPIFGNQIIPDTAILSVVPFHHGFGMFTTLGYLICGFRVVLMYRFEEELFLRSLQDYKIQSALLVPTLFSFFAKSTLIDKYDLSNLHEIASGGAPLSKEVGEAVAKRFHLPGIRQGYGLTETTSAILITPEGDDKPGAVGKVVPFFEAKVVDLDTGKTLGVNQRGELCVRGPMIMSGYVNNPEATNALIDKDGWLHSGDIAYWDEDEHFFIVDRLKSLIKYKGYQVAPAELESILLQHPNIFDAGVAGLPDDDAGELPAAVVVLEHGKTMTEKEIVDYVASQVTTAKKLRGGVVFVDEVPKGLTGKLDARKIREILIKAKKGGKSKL
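Purified P. pyralis luciferase (10nM final) with 10uM D-luciferin and 10uM ATP (Km levels) in 50mM Tris acetate pH 7.5, 10mM Mg acetate, 0.01% Tween-20, 0.05% BSA; qHTS 6-point titration, ~60 µM downward; luminescence read.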
Luc counter: counter-screen: inhibitors of Kinase-Glo firefly luciferase; Q27757; Kinase-Glo luciferase, ATP luminescence, 8 min; Potency, µM (series often up to 38.3 µM), for inactives: at the highest dose activity change, negative = inhibition, most hits filed as inhibitors; 0.28% of 200,000 active; AID 1379; also: % is scaled to controls: 0 for no effect and ±100 for the full control effect; nearly all actives have a fitted effect of over 60% in size
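Compound is pinned into ATP-containing buffer (10 uM ATP, imidazole pH 7.2, 7 mM MgCl2). Kinase-Glo luciferase reagent is then added. Light output is recorded following an 8-min room-temperature incubation.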
Rab9 promoter act: activates the Rab9 promoter. 2.8% of 320,000 active. Potency, µM (doses to about 9.22 µM), for inactives: at the top dose activation, negative = inhibition, usual class: activators. AID 485297. Huh7 Rab9 promoter-luciferase reporter, luminescence, 24 h; also: % of control where 0% means no effect; nearly all actives have a fitted effect of over 60% in size
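Huh7 cells stably carrying Rab9 promoter–luciferase reporter, plated 1500 cells/well, compound added after 2 h and incubated 24 h at 37 °C; luciferase luminescence then read after 10 min with detection reagent.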
SMN2 splice enh: SMN2 splice variant enhancement; HEK293 SMN2-luciferase splicing reporter, luminescence, 30-36 h; Potency, µM (titrated, usually from 46.1 µM), for the others: at the highest dose activity change, positive = activation, hits mostly activators; 2.8% of 210,000 active; AID 1458; also: % of control where 0% means no effect; nearly all actives have a fitted effect of over 55% in size
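HEK293 cells carry an SMN2 minigene-luciferase reporter in which exon 7 inclusion puts luciferase in frame. Cells were seeded at 2000 cells/well, attached for 10-12 hours, then exposed to compounds for 30-36 hours at 37C before ONE-Glo luminescence.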
NPC1 promoter act: activates the NPC1 promoter. AID 485313. Potency, µM (highest dose often 9.22 µM), for the others: at the top dose activation, usual class: activators. Huh7 NPC1 promoter luciferase reporter, 24 h. 2.4% of 320,000 active; also: % of control where 0% means no effect; nearly all actives have a fitted effect of over 60% in size
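Luminescence read-out of NPC1 promoter-driven luciferase in stably transfected Huh7 cells; compounds delivered in DMSO and left 24 h at 37C, 5% CO2, qHTS titration format.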
* hit, by the source's call; ? = inconclusive; / = no result shown; [ ] = remark or other dose. Most compounds without a hit are left out; they make up all but 7.3% or so of the library. Calls follow the shape of the dose curve; as a rule, active = well fitted curve in the direction sought with a large enough effect; inconclusive = small, poorly fitted or top-dose-only effect, or another doubt; inactive = no such curve, though single readings can be large; an effect the other way counts as inactive or inconclusive. Potency is read from the fitted curve at half-maximal effect.

SMILES	FLuc modulator	Luc counter	Rab9 promoter act	SMN2 splice enh	NPC1 promoter act
CCOc1ccc(OCC(=O)c2c(O)c3ccccc3oc2=O)cc1	?	-5%	-3%	8%	0%
CC(=O)Nc1ccc(SC[C@H](CC(C)C)N2CCN(CCc3ccccc3)CCC2=O)cc1	0%	/	-13%	/	4%
O=C(/C=C/c1ccc(F)cc1)NC(=S)N1CCN(c2ccccn2)CC1	21µM*	/	2.5µM*	/	?
CCCn1c2ccccc2c2cnn(CC(=O)Nc3ccc(C)cc3Br)c(=O)c21	-1%	/	/	/	/
COc1ccc(Cl)cc1Nc1nc(N)c2ccccc2n1	17µM*	/	20%	/	?
CC(C)(C)OC(=O)C1=NOC2(C=CC(=O)C=C2)C1	/	0%	/	14%	/
O=C(Nc1cccnc1)c1ccc(F)cc1	-9%	-2%	-1%	6%	-2%
COc1ccc(OCc2cc(C(=O)NCC3CCOCC3)no2)c(Cl)c1	13µM*	/	?	/	?
COc1ccc(Cl)cc1-n1nnc(-c2nc(-c3ccccc3)no2)c1C	15µM*	/	/	/	/
O=C(COC(=O)c1ccccn1)c1ccc(Br)cc1	2.4µM*	-4%	3%	4%	1%
CCOc1ccc(-c2cc3nc(C4CCN(C(=O)OC(C)(C)C)CC4)c(C(=O)Nc4cccc(Cl)c4C)cn3n2)cc1	-2%	/	/	-1%	/
COc1ccc(O)c(-c2cc(-c3ccc(F)cc3)n[nH]2)c1	15µM*	/	?	/	4.5µM*
CC(C)c1ccc(NC(=O)c2ccc(CN3CC(=O)N4CCCCC4C3=O)cc2)cc1 (configuration not stated)	11µM*	/	/	/	/
CC(=O)c1ccc(NC(=O)COc2ccc3c(c2)OCO3)cc1	-17%	8%	-4%	28%	-3%
COc1cc(N=Nc2cccc(S(N)(=O)=O)c2)c2ccccc2c1N	19µM*	-2%[7.66 µM]	-3%	?	10%
COC(=O)c1ccc2[nH]c3c(c2c1)CC(C)CC3 (configuration not stated)	12µM*	/	11%	/	20%
CCOC(=O)c1cccc(NC(=O)c2ccc(NC(=O)c3ccco3)cc2)c1	0%	/	3%	/	-1%
COc1ccc(-c2csc(NC(=O)c3c(OC)cccc3OC)n2)cc1	0%	/	0%	/	-2%
Oc1ccc(/C=N/NC(=S)NC2CC3CCC2C3)cc1 (configuration not stated)	?	/	?	/	3.2µM*
O=C(Nc1ccc2c(c1)OCO2)Oc1ccccc1	11µM*	-11%	/	-7%	/
Cc1ccc(NC(=O)c2cc(N(C)C)ccc2[P+](=O)O)cc1	19µM*	9%	2%	-7%	11%
CCOc1ccc(N(CC)C(=O)c2cc3c(s2)-c2ccc(Cl)cc2SC3)cc1	4%	/	/	?	/
COc1ccc(C)c2sc(NC(=O)c3ccc(S(=O)(=O)N4CCCCC4)cc3)nc12	-3%	/	/	/	/
Cc1ccnc(NC(=O)c2cnc(Cl)c(Cl)c2)c1	17µM*	/	10%	/	-5%
CCC(=O)Nc1ccc(-c2nnc(-c3ccccc3)o2)cc1	0.95µM*	/	0.32µM*	/	0.32µM*
SMILES	FLuc modulator	Luc counter	Rab9 promoter act	SMN2 splice enh	NPC1 promoter act
CCOCCCNC(=O)c1ccc2c(=O)n(CCc3ccccc3)c(=O)[nH]c2c1	1%	/	/	1%	/
CCC(C)c1ccc(O)c(NC(=O)c2cccnc2)c1 (configuration not stated)	-2%	-1%	1%	-3%	-1%
Oc1ccc(Br)cc1-c1cc(-c2ccccc2)n[nH]1	-16%	3%	-3%	-20%	-5%
COc1cc(C(=O)N/N=C(\C)c2ccccn2)cc(OC)c1OC	7%	/	4%	/	-3%
COc1ccc(/C=N/Nc2nn3cnnc3c3ccccc23)cc1	?	/	5%	/	5%
CC(=O)Nc1ccc(C(=O)OCc2ccc(Br)cc2)cc1	-16%	4%	-1%	-8%	2%
CC1N/C(=C\C(=O)c2ccccc2)N(O)C1(C)C (configuration not stated)	8.5µM*	-7%	1.4µM*	?	2.2µM*
CCCC#Cc1ccc2c(c1)COc1c3ccccc3nn1-2	1.5µM*	/	0.56µM*	/	0.89µM*
CCOC(=O)c1ccc(N=C2NC(=O)CS2)cc1	0%	5%	-6%	?	2%
COc1cccc2cc(C(=O)Nc3ccc(CC(=O)O)cc3)c(=O)oc12	1.5µM*	/	/	-17%	/
